Experimental data reported in PubChem BioAssay (Tox21).
Inconclusive results are not listed. Active and inactive are the calls of the source. Unless noted, the call rests on the fitted dose curve; in most records, active means well fitted curve in the direction sought with a large enough effect in the repeat runs; inconclusive means weak or mixed curves; inactive means no such curve, though single readings can be large; an effect the other way counts as inactive or inconclusive.

What was measured:
[1] = qHTS assay to test for compound auto fluorescence at 535 nm (green) in HEK293 cells (AID 720680)
[2] = qHTS assay to test for compound auto fluorescence at 460 nm (blue) in HEK293 cell free culture (AID 720681)
Procedure, shortened: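 Blue fluorescence (Ex 405/Em 460 nm, triamterene-equivalent) was read immediately after pin transfer of compound or DMSO into medium (DMEM, 10% FBS) without cells.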

[3] = qHTS assay to test for compound auto fluorescence at 535 nm (green) in HEK293 cell free culture (AID 720682)
Procedure, shortened: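 Each library compound, or DMSO control, is added by pintool to medium alone, comprising DMEM and 10% FBS. Emission at 535 nm following 485 nm excitation is quantified against fluorescein.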

[4] = qHTS assay to test for compound auto fluorescence at 590 nm (red) in HEK293 cell free culture (AID 720683)
Procedure, shortened: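 Red-channel autofluorescence of compounds in culture medium (DMEM, 10% FBS), no cells, measured at 540/590 nm. Rose Bengal sodium is the reference fluorophore for equivalence.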

[5] = qHTS assay to test for compound auto fluorescence at 590 nm (red) in HepG2 cell free culture (AID 720684)
Procedure, shortened: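 Plate contents were MEM with 10% FBS plus test compound or DMSO, no cells. Fluorescence was recorded with 540 nm excitation and 590 nm emission.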

[6] = qHTS assay to test for compound auto fluorescence at 460 nm (blue) in HepG2 cell free culture (AID 720685)
Procedure, shortened: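 Compound (23 nL) or DMSO pinned into cell-free MEM with 10% FBS; blue fluorescence read at 405/460 nm excitation/emission, expressed as auto-fluorescence equivalency to triamterene.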

[7] = qHTS assay to test for compound auto fluorescence at 535 nm (green) in HepG2 cell free culture (AID 720686)
[8] = qHTS assay to test for compound auto fluorescence at 460 nm (blue) in HepG2 cells (AID 720687)
Procedure, shortened: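 Blue-channel autofluorescence (Ex/Em 405/460 nm, triamterene-equivalent) was measured after 1 hr compound exposure at 37 C, 5% CO2. Cells were HepG2, plated overnight at 37 C in MEM plus 10% FBS.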

[9] = target: Glucocorticoid receptor (Homo sapiens) (UniProt P04150); test: qHTS assay to identify small molecule agonists of the glucocorticoid receptor (GR) signaling pathway (AID 720691; active means well fitted activation curve with a large enough effect in the signal ratio in the repeat runs, not every such curve was filed as active; the % refers to the signal ratio); details: GR-bla HeLa, beta-lactamase reporter ratio, 18 h; activation: at 62.4 µM (top of the series)
Procedure, shortened: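 GR-bla HeLa cells carrying a GRE-driven beta-lactamase reporter, exposed to compounds for 18 h at 37 C. Reporter activation read as fluorescence after 2 h with LiveBLAzer B/G FRET substrate at room temperature.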

[10] = target: Glucocorticoid receptor (Homo sapiens) (UniProt P04150); test: qHTS assay to identify small molecule antagonists of the glucocorticoid receptor (GR) signaling pathway (AID 720692; active means well fitted inhibition curve with a large enough effect in the signal ratio in the repeat runs, not every such curve was filed as active; the % refers to the signal ratio; further: potency means the concentration at half of the fitted maximal effect)
Procedure, shortened: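 GR-bla HeLa cells carrying a GRE-driven beta-lactamase reporter received compound after 4 h plating, then dexamethasone (5 nM final). After 18 h at 37C, the FRET substrate was loaded for 2 h at room temperature and fluorescence read.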

[11] = qHTS assay to identify small molecule antagonists of the glucocorticoid receptor (GR) signaling pathway - cell viability counter screen (AID 720693); further: nearly all actives have a fitted effect of over 55% in size
[12] = qHTS assay for identifying genotoxic compounds that show differential cytotoxicity against isogenic chicken DT40 cell lines with known DNA damage response pathways - Rad54/Ku70 mutant cell line (AID 743015); further: nearly all actives have a fitted effect of over 60% in size; further: potency means the concentration at half of the fitted maximal effect
[13] = qHTS assay to identify small molecule antagonists of the androgen receptor (AR) signaling pathway - cell viability counter screen (AID 743033; further: nearly all actives have a fitted effect of over 45% in size)
[14] = target: Androgen receptor (Homo sapiens) (UniProt P10275); test: qHTS assay to identify small molecule antagonists of the androgen receptor (AR) signaling pathway (AID 743035; active means well fitted inhibition curve with a large enough effect in the signal ratio in the repeat runs, not every such curve was filed as active; the % refers to the signal ratio)
Procedure, shortened: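 HEK293 cells stably carrying UAS-beta-lactamase reporter, 2,000/well, given compounds plus R1881 agonist and incubated 16 h at 37C. LiveBLAzer B/G FRET substrate then added for 2 h at room temperature before fluorescence reading.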

[15] = target: Androgen receptor (Homo sapiens) (UniProt P10275); test: qHTS assay to identify small molecule agonists of the androgen receptor (AR) signaling pathway (AID 743036; active means well fitted activation curve with a large enough effect in the signal ratio in the repeat runs, with a control signal flat, not every such curve was filed as active; the % refers to the signal ratio; further: potency means the concentration at half of the fitted maximal effect)
Procedure, shortened: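 Following a 4 h settling period, AR-UAS-bla HEK293 cells were dosed with compounds for 16 h at 37C. A 2 h room-temperature incubation with LiveBLAzer B/G FRET substrate preceded the fluorescence measurement.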

[16] = target: Androgen receptor (Homo sapiens) (UniProt P10275); test: qHTS assay to identify small molecule agonists of the androgen receptor (AR) signaling pathway using the MDA cell line (AID 743040; further: nearly all actives have a fitted effect of over 20% in size; further: potency means the concentration at half of the fitted maximal effect)
Procedure, shortened: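 After a 5 h incubation at 37C and 0% CO2, MDA-kb2 reporter cells were dosed with compounds in DMSO and kept 16 h under the same conditions. Luciferase activity was then read as luminescence with ONE-Glo.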

[17] = target: Androgen receptor (Homo sapiens) (UniProt P10275); test: qHTS assay to identify small molecule antagonists of the androgen receptor (AR) signaling pathway using the MDA cell line (AID 743042; further: nearly all actives have a fitted effect of over 55% in size)
Procedure, shortened: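 Antagonist mode: compounds plus R1881 agonist added to MDA-kb2 AR-luc cells, incubated 16 h at 37C. Luciferase reporter luminescence quantified, with multiplexed CellTiter-Fluor readout for cell viability.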

[18] = qHTS assay for identifying genotoxic compounds that show differential cytotoxicity against isogenic chicken DT40 cell lines with known DNA damage response pathways - Rev3 mutant cell line (AID 743014); further: nearly all actives have a fitted effect of over 55% in size; further: potency means the concentration at half of the fitted maximal effect
[19] = qHTS assay to identify small molecule antagonists of the androgen receptor (AR) signaling pathway using the MDA cell line - cell viability counter screen (AID 743041; further: nearly all actives have a fitted effect of over 45% in size)
Procedure, shortened: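 R1881-driven MDA-kb2 AR-luc cells, 3,000/well, were dosed with library compounds for 16 h; cell health came from CellTiter-Fluor fluorescence in the reporter wells.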

[20] = qHTS assay for identifying genotoxic compounds that show differential cytotoxicity against isogenic chicken DT40 cell lines with known DNA damage response pathways - wild type cell line (AID 743012); further: nearly all actives have a fitted effect of over 60% in size
Procedure, shortened: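 Wild-type DT40 cells (300/well) exposed to compounds for 40 hours at 37 C/5% CO2. Viability read by CellTiter-Glo luminescence after 30 min at room temperature.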

Measured: Potency

Sequence of Glucocorticoid receptor (Homo sapiens) (P04150 whole entry, looked up): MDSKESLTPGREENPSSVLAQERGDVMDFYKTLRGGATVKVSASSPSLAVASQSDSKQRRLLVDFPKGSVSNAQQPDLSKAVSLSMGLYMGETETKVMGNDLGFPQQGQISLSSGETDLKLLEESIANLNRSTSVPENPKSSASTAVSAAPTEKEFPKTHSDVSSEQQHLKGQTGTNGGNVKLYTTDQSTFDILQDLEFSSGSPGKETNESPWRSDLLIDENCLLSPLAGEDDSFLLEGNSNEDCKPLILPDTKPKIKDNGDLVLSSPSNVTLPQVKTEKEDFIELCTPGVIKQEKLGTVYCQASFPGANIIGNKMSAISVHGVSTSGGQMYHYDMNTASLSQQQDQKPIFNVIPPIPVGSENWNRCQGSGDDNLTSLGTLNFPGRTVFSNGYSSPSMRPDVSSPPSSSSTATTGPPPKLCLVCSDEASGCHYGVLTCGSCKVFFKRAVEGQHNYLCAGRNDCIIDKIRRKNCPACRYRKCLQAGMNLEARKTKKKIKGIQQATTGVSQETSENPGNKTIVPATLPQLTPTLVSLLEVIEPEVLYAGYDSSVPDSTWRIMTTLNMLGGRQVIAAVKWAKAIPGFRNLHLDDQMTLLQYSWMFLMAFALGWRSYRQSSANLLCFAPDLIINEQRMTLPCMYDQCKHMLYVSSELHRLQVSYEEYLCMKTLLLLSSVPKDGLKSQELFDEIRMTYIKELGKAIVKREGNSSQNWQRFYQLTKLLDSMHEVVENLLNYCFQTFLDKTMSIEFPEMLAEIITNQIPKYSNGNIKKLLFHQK
Sequence of Androgen receptor (Homo sapiens) (P10275 whole entry, looked up): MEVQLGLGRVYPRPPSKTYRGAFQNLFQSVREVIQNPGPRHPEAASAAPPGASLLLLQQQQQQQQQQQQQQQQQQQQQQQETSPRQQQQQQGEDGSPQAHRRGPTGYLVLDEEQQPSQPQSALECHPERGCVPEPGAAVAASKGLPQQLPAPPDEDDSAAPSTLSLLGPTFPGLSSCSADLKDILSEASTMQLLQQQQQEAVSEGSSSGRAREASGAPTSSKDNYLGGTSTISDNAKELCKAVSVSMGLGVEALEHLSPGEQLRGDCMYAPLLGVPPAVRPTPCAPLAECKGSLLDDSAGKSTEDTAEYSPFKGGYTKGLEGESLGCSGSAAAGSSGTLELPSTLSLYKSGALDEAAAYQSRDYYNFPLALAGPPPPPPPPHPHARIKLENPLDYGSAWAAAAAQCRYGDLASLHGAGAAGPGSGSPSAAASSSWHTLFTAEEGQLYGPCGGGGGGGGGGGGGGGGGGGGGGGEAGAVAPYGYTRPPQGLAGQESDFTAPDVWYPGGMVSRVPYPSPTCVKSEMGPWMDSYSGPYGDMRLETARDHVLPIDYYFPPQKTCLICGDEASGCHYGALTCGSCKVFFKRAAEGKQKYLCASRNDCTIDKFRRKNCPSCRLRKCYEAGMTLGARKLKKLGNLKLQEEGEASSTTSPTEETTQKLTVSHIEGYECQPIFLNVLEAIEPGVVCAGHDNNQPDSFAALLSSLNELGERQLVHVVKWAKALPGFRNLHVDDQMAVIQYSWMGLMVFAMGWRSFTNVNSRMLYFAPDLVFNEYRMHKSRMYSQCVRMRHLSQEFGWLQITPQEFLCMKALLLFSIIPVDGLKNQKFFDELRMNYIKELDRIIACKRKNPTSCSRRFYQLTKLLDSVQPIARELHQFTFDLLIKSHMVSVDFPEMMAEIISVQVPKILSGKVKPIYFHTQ

O=C(O)c1cc(N=Nc2ccc(O)c(C(=O)O)c2)ccc1O
not listed: [18] | [19] | [20]
inactive: all other assays above

CCC(CN)CC(C)CCNCC(O)CNCC(C)CC(CC)CN (stereo not drawn)
not listed: [13] | [20]
inactive: all other assays above

c1ccc2cc(C3=NCCN3)ccc2c1
active: [12] 18.8 µM
not listed: [14] | [15] | [16] | [17] | [18] | [20]
inactive: all other assays above

O=C(Nc1ccc(O)cc1)c1ccccc1O
not listed: [14] | [15] | [18] | [20]
inactive: all other assays above

NS(=O)(=O)c1cc2c(cc1Cl)NC(Cc1ccccc1)NS2(=O)=O (stereo not drawn)
not listed: [13] | [14] | [15] | [16] | [17] | [20]
inactive: all other assays above

Nc1nc2c(c(=O)[nH]1)N(C=O)C(CNc1ccc(C(=O)N[C@@H](CCC(=O)O)C(=O)O)cc1)CN2 (stereo partly drawn)
not listed: [15] | [18] | [20]
inactive: all other assays above

CC(C)(C)NCC(O)CSc1nc(-c2ccc(C(N)=O)s2)cs1 (stereo not drawn)
not listed: [12] | [14] | [15] | [16] | [17] | [20]
inactive: all other assays above

C[C@]12CCC(=O)C[C@@H]1CC[C@@H]1[C@@H]2CC[C@]2(C)C=CC[C@@H]12
not listed: [12] | [14] | [15] | [16] | [17] | [18]
inactive: all other assays above

CCCCCCCCCCCCCCCCCCOP(=O)([O-])OC1CC[N+](C)(C)CC1
active: [12] 14.6 µM
not listed: [14] | [15] | [16] | [17] | [18] | [20]
inactive: all other assays above

CCCCC(O)c1ccccc1 (stereo not drawn)
not listed: [14] | [15] | [16] | [17] | [20]
inactive: all other assays above

COc1cc(S(C)=O)ccc1-c1nc2ncccc2[nH]1 (stereo not drawn)
not listed: [14] | [15] | [16] | [17] | [18] | [20]
inactive: all other assays above

CCCCCCCCCCCCCCCCCC(=O)OCCO
not listed: [14] | [15] | [16] | [17] | [20]
inactive: all other assays above

CCCN(CC)C(CC)C(=O)Nc1c(C)cccc1C (stereo not drawn)
not listed: [14] | [15] | [16] | [17] | [20]
inactive: all other assays above

C[C@]12CC[C@@H]3c4ccc(OC(=O)c5ccccc5)cc4CC[C@H]3[C@@H]1CC[C@@H]2O
active: [10] 6.01 µM | [18] 9.44 µM | [15] 3.38 µM | [16] 1.33 µM
not listed: [12] | [14] | [20]
inactive: all other assays above

C=CCN1CCCC1CNC(=O)c1cc(S(N)(=O)=O)cc(OC)c1OC (stereo not drawn)
not listed: [12] | [14] | [15] | [16] | [17] | [18]
inactive: all other assays above
